Shown are actives, neighbours in structure and some others; about 31% of the full set was active somewhere.
CYP2C19 inhib – human CYP2C19 inhibition. inhibition, % at 5 µM. 21% of 96,000 active. AID 778. P33261. CYP2C19 Supersomes, luciferin-H EGE luminescence, 30 min;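 active means CYP2C19 inhibition above a set limit at 5 µM in the primary screen, cut at about 50% in these data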;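 further: plate controls were negative control wells for no effect and 2.5 mM tranylcypromine positive control for full effect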
CYP2C19 activ – increases human CYP2C19 enzyme activity. P33261. recombinant CYP2C19, luciferin-H EGE luminescence; hits give high values; 0 = fully inhibited enzyme, 1 = untreated enzyme. activation factor at 5 µM. 96,000 tested, under 10 active. AID 1025;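 active means activation factor of at least 2 at 5 µM in the primary screen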;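 further: 0 = wells with 2.5 mM tranylcypromine and 1 = vehicle-only wells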
CYP2C9 activ – CYP2C9 (human) activation | recombinant CYP2C9, luciferin-H conversion, luminescence; hits give high values; factor 1 = untreated enzyme, 0 = blocked | activation factor at 5 µM | 1.4% of 96,000 active;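 active means activation factor of 2 or more for CYP2C9 at a 5 µM dose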;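 further: 0 = sulfaphenazole-blocked wells and 1 = vehicle-only wells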
PLAP act – activates human placental alkaline phosphatase; purified PLAP enzyme, luminescent substrate read-out; hits give high values; P05187; 1.2% of 96,000 active; activation fold at 20 µM; in the data active means activation fold above about 2
Target sequence (P05187 whole entry, looked up): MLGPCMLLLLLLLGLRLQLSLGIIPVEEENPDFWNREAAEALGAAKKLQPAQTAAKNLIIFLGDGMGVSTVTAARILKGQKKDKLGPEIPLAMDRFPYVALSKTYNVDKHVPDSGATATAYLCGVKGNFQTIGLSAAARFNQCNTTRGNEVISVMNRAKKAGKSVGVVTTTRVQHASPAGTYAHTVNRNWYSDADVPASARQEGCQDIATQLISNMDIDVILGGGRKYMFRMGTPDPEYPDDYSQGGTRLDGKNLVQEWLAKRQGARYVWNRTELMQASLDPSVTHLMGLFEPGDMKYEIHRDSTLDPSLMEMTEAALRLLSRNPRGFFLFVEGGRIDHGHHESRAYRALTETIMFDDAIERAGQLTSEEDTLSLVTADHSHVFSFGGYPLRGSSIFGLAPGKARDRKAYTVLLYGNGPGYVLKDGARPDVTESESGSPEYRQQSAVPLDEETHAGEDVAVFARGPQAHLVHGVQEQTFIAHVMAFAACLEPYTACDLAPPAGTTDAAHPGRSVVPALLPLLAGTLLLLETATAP
CYP2C9 inhib – inhibitors of human CYP2C9 | P11712 | CYP2C9 Supersomes, luciferin-H conversion, luminescence | inhibition, % at 5 µM | 20% of 96,000 active | AID 777;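 active means blocking of liver enzyme CYP2C9 beyond about 50% at 5 µM, limit read from the data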
* = called active by the depositor.

Cc1ccc(NS(=O)(=O)c2ccc(NC(=O)[C@@H]3CCCC[C@@H]3C(=O)O)cc2)c(C)c1 was read as CYP2C19 inhib 13, CYP2C19 activ 0.9, CYP2C9 activ 0.8, PLAP act 1.1 and CYP2C9 inhib 18.
CC1(C)NC(=O)N(CCCCOc2ccc3ccccc3c2Cl)C1=O was read as CYP2C19 inhib 95*, CYP2C19 activ 0, CYP2C9 activ 1.2, PLAP act 1.9 and CYP2C9 inhib -24.
For CCN(C(=O)c1c(-c2ccccc2)noc1C)c1ccccc1 the results were CYP2C19 inhib 44, CYP2C19 activ 0.6, CYP2C9 activ 1, PLAP act 1 and CYP2C9 inhib -5.
Screening CCOC(=O)c1sc2nc(C)n(CC(=O)NCC3CCCO3)c(=O)c2c1C (configuration not stated) returned CYP2C19 inhib 9, CYP2C19 activ 0.9, CYP2C9 activ 0.8, PLAP act 1.1 and CYP2C9 inhib 21.
COc1ccc(NC(=O)N2CCn3c2nc2ccccc23)cc1 was read as CYP2C19 inhib 49, CYP2C19 activ 0.5, CYP2C9 activ 0.3, PLAP act 1 and CYP2C9 inhib 71*.
Screening O=C(Nc1ccc(Br)cc1)N1CCCCCCC1 returned CYP2C19 inhib 93*, CYP2C19 activ 0.1, CYP2C9 activ 1, PLAP act 1 and CYP2C9 inhib -4.
CCn1c(SCC(=O)NNC(=O)Cc2ccccc2)nnc1-c1ccccc1 was read as CYP2C19 inhib 1, CYP2C19 activ 1, CYP2C9 activ 1, PLAP act 2.4* and CYP2C9 inhib -2.
`CCOC(=O)c1cccc(NC(=O)CSc2nnc(COc3ccccc3)n2CC)c1` gave CYP2C19 inhib 58*, CYP2C19 activ 0.4, CYP2C9 activ 0.4, PLAP act 1 and CYP2C9 inhib 63*.
For COc1ccc2[nH]c(=O)c(CN(CCO)C(=O)c3ccccc3F)cc2c1 the results were CYP2C19 inhib -2, CYP2C19 activ 1, CYP2C9 activ 0.9, PLAP act 1.1 and CYP2C9 inhib 6.
CCCNc1nc2c(c(=O)n(C)c(=O)n2C)n1Cc1ccc(F)cc1 was read as CYP2C19 inhib 33, CYP2C19 activ 0.7, CYP2C9 activ 0.8, PLAP act 1.3 and CYP2C9 inhib 19.
O=C(CSc1nnc(CCc2ccccc2)n1-c1ccc(Cl)cc1)NCc1ccccc1 was read as CYP2C19 inhib 84*, CYP2C19 activ 0.2, CYP2C9 activ 0.1, PLAP act 1.7 and CYP2C9 inhib 89*.
Cc1cc2ncn(C(=O)c3c(-c4c(Cl)cccc4Cl)noc3C)c2cc1C was read as CYP2C19 inhib 72*, CYP2C19 activ 0.3, CYP2C9 activ 0.3, PLAP act 0.9 and CYP2C9 inhib 69*.
CCOc1ccccc1NC(=O)CSc1nnc(CNC(=O)COc2ccc(Cl)cc2)o1 was read as CYP2C19 inhib 22, CYP2C19 activ 0.8, CYP2C9 activ 2*, PLAP act 1 and CYP2C9 inhib -98.
`COCCn1c(SC(C)C(=O)Nc2ncc(Cl)cc2Cl)nc2ccccc21` (configuration not stated) gave CYP2C19 inhib 68*, CYP2C19 activ 0.3, CYP2C9 activ 0.9, PLAP act 1.4 and CYP2C9 inhib 14.
Screening CC1CCCC(NC(=O)Nc2cccs2)C1C (configuration not stated) returned CYP2C19 inhib 32, CYP2C19 activ 0.7, CYP2C9 activ 0.9, PLAP act 0.9 and CYP2C9 inhib 5.
Screening COc1ccc(C)cc1NC(=O)CN(C)S(=O)(=O)c1cnc[nH]1 returned CYP2C19 inhib 78*, CYP2C19 activ 0.2, CYP2C9 activ 0.3, PLAP act 1.3 and CYP2C9 inhib 73*.
For COc1ccccc1CNS(=O)(=O)c1ccc(NC(C)=O)cc1 the results were CYP2C19 inhib 77*, CYP2C19 activ 0.2, CYP2C9 activ 2.1*, PLAP act 0.9 and CYP2C9 inhib -114.
`Cc1cccc(NC(=O)C2c3ccccc3C(=O)N3CCc4ccccc4C23)n1` (configuration not stated) gave CYP2C19 inhib 28, CYP2C19 activ 0.7, CYP2C9 activ 0.6, PLAP act 1 and CYP2C9 inhib 41.
Screening Cc1c(Cl)c([N+](=O)[O-])nn1CC(=O)N1CCc2ccccc2C1 returned CYP2C19 inhib 27, CYP2C19 activ 0.7, CYP2C9 activ 0.7, PLAP act 0.9 and CYP2C9 inhib 26.
`Cc1nc(SCC(=O)NCc2ccc(F)cc2)c2c(=O)n(C)c(=O)n(C)c2n1` gave CYP2C19 inhib -2, CYP2C19 activ 1, CYP2C9 activ 1, PLAP act 1.1 and CYP2C9 inhib -1.
`Cc1ccc2oc(C(=O)NCc3ccc4c(c3)OCO4)c(C)c2c1` gave CYP2C19 inhib 22, CYP2C19 activ 0.8, CYP2C9 activ 0.7, PLAP act 1 and CYP2C9 inhib 28.
CCOC(=O)C1=C(CS(=O)(=O)c2ccccc2)NC(=O)NC1c1ccccc1OCC (configuration not stated) was read as CYP2C19 inhib 30, CYP2C19 activ 0.7, CYP2C9 activ 0.8, PLAP act 1.1 and CYP2C9 inhib 17.
`CCOC(=O)C1CCN(C(=O)c2c(-c3c(F)cccc3Cl)noc2C)CC1` gave CYP2C19 inhib 6, CYP2C19 activ 0.9, CYP2C9 activ 0.7, PLAP act 1.2 and CYP2C9 inhib 28.
`O=C(NC1CC1)c1ccc2c(c1)ncn2C1CCCC1` gave CYP2C19 inhib 0, CYP2C19 activ 1, CYP2C9 activ 0.9, PLAP act 0.8 and CYP2C9 inhib 10.
Screening CC(=O)OC1CC(C)N(C(=O)c2ccccc2)c2ccc(C)cc21 (configuration not stated) returned CYP2C19 inhib 85*, CYP2C19 activ 0.1, CYP2C9 activ 0.9, PLAP act 0.9 and CYP2C9 inhib 11.
CCn1nc(NC(=O)c2ccccn2)c2cc3cc(C)ccc3nc21 was read as CYP2C19 inhib 14, CYP2C19 activ 0.9, CYP2C9 activ 0.8, PLAP act 1.8 and CYP2C9 inhib 20.
Screening CCCNC(=O)CSc1nnc(C)s1 returned CYP2C19 inhib 17, CYP2C19 activ 0.8, CYP2C9 activ 0.8, PLAP act 0.8 and CYP2C9 inhib 22.
O=C(NCC1CCCO1)C1CCC(N2C(=O)c3ccccc3C2=O)CC1 (configuration not stated) was read as CYP2C19 inhib 56*, CYP2C19 activ 0.4, CYP2C9 activ 0.3, PLAP act 1 and CYP2C9 inhib 72*.
For CNc1oc(-c2ccc(OCc3ccccc3)cc2)nc1C#N the results were CYP2C19 inhib -8, CYP2C19 activ 1.1, CYP2C9 activ 2.2*, PLAP act 1.1 and CYP2C9 inhib -124.
For O=C(NCc1ccccc1)c1ccc2c(c1)C(=O)N(CC1CCCO1)C2=O (configuration not stated) the results were CYP2C19 inhib 12, CYP2C19 activ 0.9, CYP2C9 activ 1.1, PLAP act 1.2 and CYP2C9 inhib -9.

Screens from PubChem.
